These results are taken from article PMC7862700, “An all-to-all approach to the identification of sequence-specific readers for epigenetic DNA modifications on cytosine”.

What all share (assay): DAPPL (digital affinity profiling via proximity ligation, sequencing); 10 mM Tris-HCl pH 7.5, 50 mM NaCl, 1 mM DTT, 4% glycerol, room temperature, 30 min; GST-TFs on glutathione beads, 16-mer random dsDNA library, 0.1% formaldehyde crosslink after washing; high values mean tight binding
The target in one assay is ELF1 (Homo sapiens, UniProt P32519 1-619). The following applies: protein: recombinant; tags: N-terminal GST; dsDNA, one strand shown. The gist of the method:
(§1)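 Each value of binding signal is a hexamer's read frequency for a factor divided by the same hexamer's frequency in the tag-only sample. Barcoded, bead-captured GST fusions of human transcription factors made in yeast were pooled with that sample and incubated with 200 nmole of a random double-stranded 16-mer DNA library in Tris/NaCl/DTT/glycerol buffer at room temperature for 30 min. Washing, 0.1% formaldehyde crosslinking, proximity ligation, PCR and Illumina NextSeq500 sequencing followed.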

A further assay has as its target SPI1 (Homo sapiens, UniProt P17947 1-270). The conditions noted are these: protein: recombinant; tags: N-terminal GST; dsDNA, one strand shown. The gist of the method:
as §1

A further assay addresses SPIB (Homo sapiens, UniProt Q01892 1-262). The conditions noted are these: protein: recombinant; tags: N-terminal GST; dsDNA, one strand shown. In outline: as §1
In the next assay the target is HSF1 (Homo sapiens, UniProt Q00613 1-529). The conditions noted are these: protein: recombinant; tags: N-terminal GST; chain copies: 3; dsDNA, one strand shown. In outline: as §1
HSF1, sequence (Q00613 whole entry): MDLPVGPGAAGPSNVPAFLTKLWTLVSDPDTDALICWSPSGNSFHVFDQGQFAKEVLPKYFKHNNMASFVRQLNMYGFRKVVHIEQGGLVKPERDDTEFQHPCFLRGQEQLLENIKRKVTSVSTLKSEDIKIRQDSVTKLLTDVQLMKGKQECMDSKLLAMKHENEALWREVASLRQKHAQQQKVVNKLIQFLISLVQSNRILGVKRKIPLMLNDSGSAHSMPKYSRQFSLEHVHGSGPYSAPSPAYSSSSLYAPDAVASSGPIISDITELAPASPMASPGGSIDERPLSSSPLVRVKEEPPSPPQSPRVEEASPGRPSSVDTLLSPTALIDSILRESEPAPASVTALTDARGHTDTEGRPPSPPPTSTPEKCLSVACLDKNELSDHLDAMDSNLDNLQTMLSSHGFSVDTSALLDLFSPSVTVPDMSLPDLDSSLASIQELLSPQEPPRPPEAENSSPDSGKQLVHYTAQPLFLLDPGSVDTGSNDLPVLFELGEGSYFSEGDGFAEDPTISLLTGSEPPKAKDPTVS
The next assay has as its target T1, SPIC (Homo sapiens, UniProt Q8N5J4 1-248).
T1 sequence: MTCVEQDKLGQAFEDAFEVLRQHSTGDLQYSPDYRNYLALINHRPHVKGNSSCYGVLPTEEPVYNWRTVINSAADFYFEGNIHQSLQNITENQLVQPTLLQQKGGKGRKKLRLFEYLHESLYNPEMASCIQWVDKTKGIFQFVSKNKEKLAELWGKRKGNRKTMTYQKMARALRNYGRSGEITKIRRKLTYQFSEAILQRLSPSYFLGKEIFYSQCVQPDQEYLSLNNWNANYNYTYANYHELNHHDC
The conditions noted are these: protein: recombinant; tags: N-terminal GST; dsDNA, one strand shown. The gist of the method:
as §1

For the next assay, the target named is ELF4 (Homo sapiens, UniProt Q99607 1-663). The conditions noted are these: protein: recombinant; tags: N-terminal GST; dsDNA, one strand shown. The gist of the method:
as §1

The next assay addresses T2, ELK4 (Homo sapiens, UniProt P28324-2 1-405).
T2 sequence: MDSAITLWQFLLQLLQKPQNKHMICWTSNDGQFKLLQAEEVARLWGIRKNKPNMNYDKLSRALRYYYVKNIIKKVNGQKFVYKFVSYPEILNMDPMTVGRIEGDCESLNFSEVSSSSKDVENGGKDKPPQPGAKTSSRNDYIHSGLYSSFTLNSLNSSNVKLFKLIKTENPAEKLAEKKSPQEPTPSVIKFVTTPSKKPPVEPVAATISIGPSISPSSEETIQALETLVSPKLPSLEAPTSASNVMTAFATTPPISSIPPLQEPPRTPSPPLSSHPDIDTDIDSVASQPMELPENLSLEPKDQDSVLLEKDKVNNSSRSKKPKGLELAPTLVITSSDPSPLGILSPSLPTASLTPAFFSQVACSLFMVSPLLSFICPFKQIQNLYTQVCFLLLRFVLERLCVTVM
The conditions noted are these: protein: recombinant; tags: N-terminal GST; dsDNA, one strand shown. The gist of the method:
as §1

Another assay concerns the target T3, ETV3L (Homo sapiens, UniProt Q6ZN32 1-361).
T3 sequence: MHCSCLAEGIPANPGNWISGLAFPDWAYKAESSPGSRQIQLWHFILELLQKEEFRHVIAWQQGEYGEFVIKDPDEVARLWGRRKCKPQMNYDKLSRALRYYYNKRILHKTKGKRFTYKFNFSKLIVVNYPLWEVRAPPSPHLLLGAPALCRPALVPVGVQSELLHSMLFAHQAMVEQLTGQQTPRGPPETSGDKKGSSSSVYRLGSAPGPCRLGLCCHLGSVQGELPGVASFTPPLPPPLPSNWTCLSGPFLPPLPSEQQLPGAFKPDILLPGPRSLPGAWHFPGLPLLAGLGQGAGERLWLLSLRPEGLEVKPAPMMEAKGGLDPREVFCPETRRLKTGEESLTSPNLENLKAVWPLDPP
The following applies: protein: recombinant; tags: N-terminal GST; dsDNA, one strand shown. In outline: as §1

Another assay concerns the target T4, ETS2 (Homo sapiens, UniProt P15036 1-469).
T4 sequence: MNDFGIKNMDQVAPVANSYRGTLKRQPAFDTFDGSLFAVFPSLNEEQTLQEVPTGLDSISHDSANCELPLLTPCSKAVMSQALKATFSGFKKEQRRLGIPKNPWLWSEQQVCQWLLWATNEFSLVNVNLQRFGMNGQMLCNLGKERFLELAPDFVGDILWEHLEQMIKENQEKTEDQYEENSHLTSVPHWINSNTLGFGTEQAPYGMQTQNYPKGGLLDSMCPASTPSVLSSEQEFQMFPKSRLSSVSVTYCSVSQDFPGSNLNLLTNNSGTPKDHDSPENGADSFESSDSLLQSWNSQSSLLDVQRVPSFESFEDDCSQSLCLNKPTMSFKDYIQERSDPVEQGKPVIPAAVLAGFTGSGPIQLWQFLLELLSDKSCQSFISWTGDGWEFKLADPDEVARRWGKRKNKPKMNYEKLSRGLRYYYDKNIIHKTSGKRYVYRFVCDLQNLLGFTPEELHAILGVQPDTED
The conditions noted are these: protein: recombinant; tags: N-terminal GST; dsDNA, one strand shown. The gist of the method: as §1

ELF4, sequence (Q99607 whole entry): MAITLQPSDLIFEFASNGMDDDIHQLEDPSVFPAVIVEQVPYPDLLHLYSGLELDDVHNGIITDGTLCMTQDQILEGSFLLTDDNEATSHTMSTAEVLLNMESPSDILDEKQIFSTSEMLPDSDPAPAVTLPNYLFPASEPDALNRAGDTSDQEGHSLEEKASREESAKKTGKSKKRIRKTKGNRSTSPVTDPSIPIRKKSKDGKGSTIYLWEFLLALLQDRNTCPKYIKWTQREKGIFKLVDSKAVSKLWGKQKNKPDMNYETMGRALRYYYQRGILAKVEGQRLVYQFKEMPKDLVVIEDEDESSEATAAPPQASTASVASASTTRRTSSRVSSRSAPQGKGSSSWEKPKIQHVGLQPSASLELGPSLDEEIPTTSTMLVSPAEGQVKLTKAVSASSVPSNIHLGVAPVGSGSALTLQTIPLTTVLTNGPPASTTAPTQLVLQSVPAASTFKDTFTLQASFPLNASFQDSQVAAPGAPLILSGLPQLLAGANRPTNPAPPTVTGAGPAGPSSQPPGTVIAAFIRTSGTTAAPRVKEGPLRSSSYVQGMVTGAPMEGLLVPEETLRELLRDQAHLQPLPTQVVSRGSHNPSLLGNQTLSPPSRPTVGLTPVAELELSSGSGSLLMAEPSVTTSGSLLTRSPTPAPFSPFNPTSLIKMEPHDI
SPIB, sequence (Q01892 whole entry): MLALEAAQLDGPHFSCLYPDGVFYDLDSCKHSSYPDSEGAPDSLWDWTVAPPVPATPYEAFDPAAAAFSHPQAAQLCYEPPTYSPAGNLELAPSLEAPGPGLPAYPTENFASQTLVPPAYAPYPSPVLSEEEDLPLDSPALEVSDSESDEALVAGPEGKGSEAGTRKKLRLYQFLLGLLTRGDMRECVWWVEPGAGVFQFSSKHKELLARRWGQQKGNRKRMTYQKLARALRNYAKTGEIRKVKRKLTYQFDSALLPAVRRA
ELF1, sequence (P32519 whole entry, the tested form may be a part): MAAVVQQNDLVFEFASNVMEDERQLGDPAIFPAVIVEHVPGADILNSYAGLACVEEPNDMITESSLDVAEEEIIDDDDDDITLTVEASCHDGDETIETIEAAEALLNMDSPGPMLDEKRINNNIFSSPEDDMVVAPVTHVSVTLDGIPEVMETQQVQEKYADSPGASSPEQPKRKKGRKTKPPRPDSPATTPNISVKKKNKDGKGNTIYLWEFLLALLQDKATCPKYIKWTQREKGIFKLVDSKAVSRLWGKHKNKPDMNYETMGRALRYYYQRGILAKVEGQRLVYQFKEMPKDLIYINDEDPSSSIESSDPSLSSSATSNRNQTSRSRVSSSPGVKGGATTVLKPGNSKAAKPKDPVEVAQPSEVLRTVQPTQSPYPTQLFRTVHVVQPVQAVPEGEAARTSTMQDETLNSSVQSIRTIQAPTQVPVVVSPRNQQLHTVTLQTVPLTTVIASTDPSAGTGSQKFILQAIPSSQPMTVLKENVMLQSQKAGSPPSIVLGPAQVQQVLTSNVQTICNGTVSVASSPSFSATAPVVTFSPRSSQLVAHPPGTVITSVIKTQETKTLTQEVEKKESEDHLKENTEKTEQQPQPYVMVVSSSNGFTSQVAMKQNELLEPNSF

TGAAAG: the binding signal with ELF1 is 1.05 fold enrichment (6-mer frequency, TF over GST control); with SPI1, 1.05 fold enrichment (6-mer frequency, TF over GST control); with SPIB, 1.04 fold enrichment (6-mer frequency, TF over GST control); with HSF1, 1.08 fold enrichment (6-mer frequency, TF over GST control); with SPIC it was 1.01 fold enrichment (6-mer frequency, TF over GST control); with ELF4, 1.01 fold enrichment (6-mer frequency, TF over GST control). Further, the binding signal in the assay with ELK4 is 1.06 fold enrichment (6-mer frequency, TF over GST control); with ETV3L, 1.04 fold enrichment (6-mer frequency, TF over GST control); in the assay with ETS2 it was 1.01 fold enrichment (6-mer frequency, TF over GST control).
